According to PubChem BioAssay AID602310 (National Center for Advancing Translational Sciences (NCATS), 2012):
Among all 410,000 compounds or so, about 310 (0.076%) were called active. Inconclusive results (about 2%) are left out. The call rests on the fitted dose curve; in most records, active means well fitted curve in the direction sought with a large enough effect; inconclusive means small, poorly fitted or top-dose-only effect; inactive means flat fitted curve, though single readings scatter. The list comes from a sample in which actives are over-represented; it also holds similar structures and randomly drawn compounds. A call without a number means that no potency is given here.

Target: DNA dC->dU-editing enzyme APOBEC-3G (Homo sapiens) (UniProt Q9HC16)
Sequence (Q9HC16 whole entry, looked up): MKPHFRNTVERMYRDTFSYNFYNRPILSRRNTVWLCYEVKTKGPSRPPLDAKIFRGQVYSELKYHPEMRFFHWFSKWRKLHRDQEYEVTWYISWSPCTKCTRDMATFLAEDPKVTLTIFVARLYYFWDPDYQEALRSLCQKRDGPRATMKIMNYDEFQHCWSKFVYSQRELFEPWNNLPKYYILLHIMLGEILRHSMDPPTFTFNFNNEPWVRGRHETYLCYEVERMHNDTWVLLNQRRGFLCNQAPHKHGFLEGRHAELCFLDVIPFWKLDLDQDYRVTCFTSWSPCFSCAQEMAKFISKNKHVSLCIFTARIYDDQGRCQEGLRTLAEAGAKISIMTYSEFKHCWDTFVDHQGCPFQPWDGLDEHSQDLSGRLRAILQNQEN
Assay: qHTS for Inhibitors of Vif-A3G Interactions: qHTS; further: nearly all actives have a fitted effect of over 60% in size
Conditions: HeLa A3G-eYFP + Vif (tagged APOBEC3G with the HIV-1 protein that degrades it), YFP fluorescence, overnight; series mostly up to 46.1 µM
Outline: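 HeLa cells stably expressing Vif and C-terminally eYFP-tagged A3G, seeded overnight at 37 deg C, then exposed to compound by pintool overnight at 37 deg C. Rise in yellow fluorescence (Ex 488/Em 500-530, Acumen) marks blocked Vif-driven A3G degradation.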
Potency means the concentration at half of the fitted maximal effect.

How did the Potency turn out when `O=C1CN(C(=O)Nc2ccccc2C(F)(F)F)C(c2ccccc2)c2c(sc3c2CCCC3)N1` (centres undefined) was run?
The Potency was “inactive”.

For `Cc1c(Cl)cccc1NC(=O)CCS(=O)(=O)c1ccc2c(c1)oc(=O)n2C`, which Potency is on record?
The Potency was “inactive”.

`COc1ccc(C2/C=C\CN(Cc3ccco3)C(C)C(=O)N2Cc2ccc(F)cc2)cc1` (centres undefined) was tested. Which Potency did it give?
Its Potency is “inactive”.

`O=C(c1cnn2c1NC(=C1CC1)C=C2C(F)F)N1CCc2ccccc2C1` was tested. Which Potency did it give?
Its Potency is “inactive”.

For `CCn1c(=O)c(=O)n(CC)c2cc(N3CCCCC3)c(NC(=O)c3cccc(F)c3)cc21`, which Potency is on record?
Its Potency is “inactive”.

`CN(CCC#N)c1ccc(C=O)cc1` was tested. Which Potency did it give?
The Potency was “inactive”.

How did the Potency turn out when `Cc1ccccc1NC(=O)Cn1c(=O)n(Cc2ccco2)c(=O)c2ccc(C(=O)NC3CCCC3)cc21` was run?
The Potency was “inactive”.

For `CCOC(=O)N1CCc2c(sc(NCc3cccc(F)c3)c2C(=O)Nc2ccccc2OCC)C1`, which Potency is on record?
The Potency was “inactive”.

`CCOC(=O)N1CCC(NC(=O)c2cnn(-c3cccc(C)c3)c2C2CCN(C(=O)OC(C)(C)C)CC2)CC1` was tested. Which Potency did it give?
The Potency was “inactive”.

How did the Potency turn out when `CC1(C)CC(=O)c2cc(C(=O)NCc3ccccc3)c(=O)[nH]c2C1` was run?
Its Potency is “inactive”.

How did the Potency turn out when `CCCCC(CCCC)c1ccc(C=Nc2ccc(/C=C/c3ccnc4ccccc34)cc2)cc1` was run?
The Potency was “inactive”.

`COc1ccc(CNC(=O)c2ccc3c(c2)nc2n3CCOC2)c(OC)c1` was tested. Which Potency did it give?
Its Potency is “inactive”.

Which Potency does the source give for `CC(C)OC(=O)c1ccc(NCc2cc(O)ccc2O)cc1Cl` here?
The Potency was 12.6 µM (active).

`COc1ccc(CCN2C(=O)N(c3cccc(OC)c3)C(=O)C2CC(=O)Nc2ccccc2)cc1` (centres undefined) was tested. Which Potency did it give?
Its Potency is “inactive”.

For `CN(C)c1ccc(/C=C2\C=Cc3ccccc32)cc1Br`, which Potency is on record?
The Potency was “inactive”.

How did the Potency turn out when `CCCCN(CC)CCCNC(=O)Cn1ncc2c([nH]c3ccc(C)cc32)c1=O` was run?
Its Potency is “inactive”.

`CCOc1cccc2c1N[C@@H](c1ccc(C(=O)O)cc1)[C@H]1CC=C[C@@H]21` was tested. Which Potency did it give?
Its Potency is “inactive”.

With `N#Cc1ccc[n+](CC(=O)c2ccc(O)c(O)c2)c1` as the molecule, how does the Potency read?
Its Potency is “inactive”.

For `COc1ccc(CN2CCC(=O)c3ccccc3S2(=O)=O)cc1`, which Potency is on record?
Its Potency is “inactive”.

How did the Potency turn out when `O=C(CSc1ncc(S(=O)(=O)c2ccc(Br)cc2)c(=O)[nH]1)Nc1ccc2c(c1)OCCO2` was run?
Its Potency is “inactive”.

`CCCCn1c(CNC(=O)C23CC4CC(CC(C4)C2)C3)nnc1SCC(=O)Nc1ccc(C)cc1` was tested. Which Potency did it give?
Its Potency is “inactive”.

How did the Potency turn out when `OC(CBr)CN1CCCCC1` (centres undefined) was run?
The Potency was “inactive”.

Which Potency does the source give for `COc1ccccc1/C=C/c1nc(C#N)c(NC(C)c2ccccc2)o1` (centres undefined) here?
The Potency was “inactive”.

Which Potency does the source give for `CC(=O)c1ccc[n+](C(C)CCC(C)[n+]2cccc(C(C)=O)c2)c1` (centres undefined) here?
Its Potency is “inactive”.

With `O=C(Nc1ccc(Cl)cc1)c1cnn2c1NC(=C1CC1)C=C2C(F)F` as the molecule, how does the Potency read?
Its Potency is “inactive”.

`OC(Cc1ccc2ccccc2n1)c1ccc(Cl)c(Cl)c1` (centres undefined) was tested. Which Potency did it give?
The Potency was “inactive”.

Which Potency does the source give for `COc1ccc(N2CCN(c3nc(-c4ccccc4F)nc4ccccc34)CC2)cc1` here?
The Potency was “inactive”.

For `C=COC(=O)N1CCN(/[N+]([O-])=N/Oc2ccc([N+](=O)[O-])cc2[N+](=O)[O-])CC1`, which Potency is on record?
Its Potency is “inactive”.

Which Potency does the source give for `CN(C)c1ccc(/C=C/c2sc3ccccc3[n+]2C)cc1` here?
Its Potency is “inactive”.

Which Potency does the source give for `Clc1cccc[n+]1CCCC[n+]1ccccc1Cl` here?
Its Potency is “inactive”.

Which Potency does the source give for `Cc1cccc(-c2nnc(SC(C)C(=O)Nc3ccccc3)n2C)c1` (centres undefined) here?
Its Potency is “inactive”.

Which Potency does the source give for `CCCn1ccc2c(OCC(=O)NCc3ccc(F)cc3)cccc2c1=O` here?
The Potency was “inactive”.

For `O=C(O)c1c(Br)c(Br)c(Br)c(Br)c1C1c2ccc(O)cc2Oc2cc(O)ccc21`, which Potency is on record?
Its Potency is “inactive”.

With `CSc1n[nH]c(-c2ccco2)n1` as the molecule, how does the Potency read?
The Potency was “inactive”.

`COc1cc(NC(=O)CN2CCN(S(=O)(=O)c3ccc(Br)cc3)CC2)cc(OC)c1` was tested. Which Potency did it give?
The Potency was “inactive”.

With `CN(C)CCCn1c(SCCN2C(=O)c3ccccc3C2=O)nc2ccccc2c1=O` as the molecule, how does the Potency read?
The Potency was “inactive”.

With `CC(C)(C)c1ccc(C(=O)NCC(c2ccc(Cl)cc2)N2CCOCC2)cc1` (centres undefined) as the molecule, how does the Potency read?
Its Potency is “inactive”.

With `COc1ccc(CC(=O)NCCc2sc3nc(-c4ccc(OC)cc4)nn3c2C)cc1` as the molecule, how does the Potency read?
The Potency was “inactive”.

Which Potency does the source give for `CCn1c(/C=C/c2ccc([N+](=O)[O-])o2)nc2ccccc2c1=O` here?
Its Potency is 3.98 µM (active).

With `Cc1cccc(N2CCN(C(=O)CCSCc3ccccc3F)CC2)c1C` as the molecule, how does the Potency read?
Its Potency is “inactive”.

`COc1cc(OC)c(OC)cc1/C=C/c1nc2ccccc2c(=O)n1-c1ccc(Br)c(C)c1` was tested. Which Potency did it give?
Its Potency is “inactive”.

How did the Potency turn out when `CC(C)(C)NC(=O)CSc1nc(-c2ccc(F)cc2)cc(C(F)(F)F)n1` was run?
The Potency was “inactive”.

`CCN1CCN(CCCNC(=O)c2ccc3c(c2)sc2nc(-c4ccc(OC)cc4)cn23)CC1` was tested. Which Potency did it give?
The Potency was “inactive”.

With `CCOc1n[nH]c(-c2ccccc2)n1` as the molecule, how does the Potency read?
Its Potency is “inactive”.

For `COc1ccc(CCNC(=O)Cn2c(=O)cc(C(F)(F)F)c3c(C)nn(C)c32)c(OC)c1`, which Potency is on record?
Its Potency is “inactive”.

With `CC(NC(=O)c1cc2c(=O)n3ccccc3nc2n(C(C)C)c1=N)c1ccccc1` (centres undefined) as the molecule, how does the Potency read?
Its Potency is “inactive”.

Which Potency does the source give for `CCOC(=O)c1ccc(-c2ccc(/C=C(\C#N)C(=O)Nc3ccc(C)cc3)o2)cc1` here?
The Potency was “inactive”.

With `CCN(CC)N=Nc1cccc(NC(C)=O)c1` as the molecule, how does the Potency read?
Its Potency is “inactive”.

Which Potency does the source give for `OCC(O)C(O)C(O)C(O)C=Nc1ccc(/C=C/c2ccnc3ccccc23)cc1` (centres undefined) here?
Its Potency is “inactive”.
